# Bioassay records deposited in PubChem BioAssay by National Center for Advancing Translational Sciences (NCATS).
# The list is not random: actives were taken first. Their share in the collection is about 2.8%.
# PI5P4Ka inh – qHTS for Inhibitors of phosphatidylinositol 5-phosphate 4-kinase (PI5P4K) | actives 1.2% (n = 330,000) | Phosphatidylinositol 5-phosphate 4-kinase type-2 alpha (Homo sapiens), P48426 | max response, % | PI5P4Kalpha enzyme, ADP-Glo luminescence, 60 min; stronger effect = lower value; active means max response of -50% or lower; inconclusive means between -30% and -50%; inactive means -30% or higher; further: value at the top dose of about 77 µM
#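 Luminescence from ADP-Glo served as readout of PI5P4Kalpha activity in a qHTS format. Reaction: enzyme, substrate, compound, ATP at 5 microM final, 60 min at RT.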
# POLH inh – qHTS for Inhibitors of Polymerase Eta | DNA polymerase eta (Homo sapiens), Q9Y253 | recombinant Pol eta, fluorescent DNA replication assay | Potency, µM (highest dose often 114 µM), actives largely listed as inhibitors | actives 1.2% (n = 390,000)
#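 Pol eta at 10 nM preincubated with compounds 15 min at room temperature; reaction started with fluorescent substrate (50 nM final) and read kinetically at 0 and 10 min.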
# POLI inh – qHTS for Inhibitors of Polymerase Iota; AID 588590, 2011; DNA polymerase iota (Homo sapiens), Q9UNA4; Pol iota fluorescent replication assay, 10 min; Potency, µM (top dose mostly 115 µM), hits mostly inhibitors; actives 1% (n = 390,000)
# Target sequence (Q9UNA4 whole entry, looked up): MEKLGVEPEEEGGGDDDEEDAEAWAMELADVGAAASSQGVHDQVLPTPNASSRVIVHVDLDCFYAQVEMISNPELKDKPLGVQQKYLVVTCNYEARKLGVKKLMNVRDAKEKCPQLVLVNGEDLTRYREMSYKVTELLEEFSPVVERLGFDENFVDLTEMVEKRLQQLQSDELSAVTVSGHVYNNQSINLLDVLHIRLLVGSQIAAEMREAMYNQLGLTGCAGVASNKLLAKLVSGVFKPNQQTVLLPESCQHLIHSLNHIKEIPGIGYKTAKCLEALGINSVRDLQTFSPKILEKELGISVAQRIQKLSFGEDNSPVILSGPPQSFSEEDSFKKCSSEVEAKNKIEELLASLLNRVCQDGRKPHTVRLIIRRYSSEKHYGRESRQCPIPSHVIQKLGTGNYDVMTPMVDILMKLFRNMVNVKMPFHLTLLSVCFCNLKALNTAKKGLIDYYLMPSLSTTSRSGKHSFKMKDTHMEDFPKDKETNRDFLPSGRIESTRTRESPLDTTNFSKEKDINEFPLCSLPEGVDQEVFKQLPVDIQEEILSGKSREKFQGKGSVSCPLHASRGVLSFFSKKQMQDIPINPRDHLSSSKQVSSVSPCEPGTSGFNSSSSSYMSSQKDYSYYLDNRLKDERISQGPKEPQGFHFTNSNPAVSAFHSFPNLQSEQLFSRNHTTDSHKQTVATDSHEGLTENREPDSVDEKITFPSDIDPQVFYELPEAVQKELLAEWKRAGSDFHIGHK
#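 Fluorescent replication assay read twice, at 0 min and 10 min after adding 50 nM (final) substrate. Enzyme (10 nM) and compounds were first incubated 15 min at room temperature; enzyme-free buffer wells were negative controls.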
# PI4K2A inh – qHTS for small molecular inhibitors of PI4K2A; purified PI4K2A, ADP-Glo luminescence, 1 h; stronger effect = lower value; activity change, negative = inhibition, % at 76.9 µM; actives 0.13% (n = 420,000); AID 1346378, 2018; in the data active means activity change below about -50%; inconclusive means mostly about -30% to -49%
#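 PI4K2A activity was measured by ADP-Glo luminescence: enzyme (4 ug/mL stock) and phosphatidylinositol (1.2 mM stock) in Tris pH 7.5/MgCl2/EGTA/Triton X-100 buffer were reacted with ATP (300 microM stock) for one hour at ambient temperature.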
# Pol beta inh – qHTS Assay for Inhibitors of DNA Polymerase Beta | P06746 | Pol beta primer extension/strand displacement, fluorescence kinetic | Potency, µM (series often up to 114 µM), most hits filed as inhibitors | actives 1.3% (n = 340,000) | AID 485314, 2010
#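 Values derive from four-parameter Hill fits of normalized kinetic data: reads at 0 and 10 min following addition of 50 nM substrate to 10 nM Pol beta preincubated 15 min with compound.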
# POLK inh – qHTS for Inhibitors of Polymerase Kappa | purified Pol kappa, fluorescent DNA synthesis assay, 10 min | actives 0.53% (n = 400,000) | Potency, µM (highest dose often 107 µM), hits mostly inhibitors | AID 588579, 2011
#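 50 nM final substrate added after 15 min RT preincubation of 10 nM Pol kappa with compound; fluorescence read at 0 and 10 min.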
# Hits are given with their value; 0 = inactive; ? = inconclusive; - = no result shown; ! = not active in a repeat. Unless noted, the call rests on the fitted dose curve; in most records, active means well fitted inhibition curve with a large enough effect; inconclusive means small, poorly fitted or top-dose-only effect, or another doubt; inactive means no such curve, though single readings can be large or run the other way.
SMILES,PI5P4Ka inh,POLH inh,POLI inh,PI4K2A inh,Pol beta inh,POLK inh
O=S(=O)(c1ccc2oc(=S)[nH]c2c1)N1CCOCC1,-69,0,0,0,-,0
Cc1ccccc1Nc1nnc(SCC(=O)Nc2ccccc2[N+](=O)[O-])s1,?,0,0,0,0,0
Cc1c(Cl)cnc(NC(=O)COC(=O)C2CC2)c1Cl,0,?,0,0,-,0
COC(=O)c1ccc(COc2ccc(/C=C(\C#N)c3nc4ccccc4[nH]3)cc2OC)o1,0,?,0,0,8.9µM,0
O=C(Nc1ccc(C(=O)O)cc1)/C(=C\c1ccco1)NC(=O)c1ccc(Br)o1,0,50.1µM,?,0,?,79.4µM
Cc1ccc(C)c(/C=C/C(=O)c2ccccc(=O)c2O)c1,0,?,?,0,?,0
CC(C)(C)n1ncc2c(=O)n(Cc3ccc(F)cc3F)cnc21,-,-,0,-,-,0
COc1ccc2c(c1)O[C@H](c1ccc3c(c1)OCO3)[C@@H](O)C2=O,0,0,0,0,0,0
COc1ccc(Nc2cc(C)nc3ccc(OC)cc23)cc1,0,0,?,0,22µM,0
CCC(=O)N1CCc2cc(Br)c(S(=O)(=O)N3CCCC(C(=O)NC(C)(C)C)C3)cc21 (stereo not drawn),-,-,-,0,-,-
Cc1cc(N2CCOCC2)c2c(N)cc(C)c(C)c2n1,0,0,0,0,0,0
CCN(C(=O)COC(=O)c1cc2c(s1)CCCC2)c1c(N)n(Cc2ccccc2)c(=O)[nH]c1=O,?,?,44.7µM,0,-,0
Cc1c(C(=O)O)sc2nc(SCC(=O)Nc3ccc(S(=O)(=O)NC(C)(C)C)cc3)[nH]c(=O)c12,-86,0,0,0,0,0
COc1ccc(C(=O)Nc2cccc(NC(=O)c3ccc(OC)c(OC)c3)n2)cc1OC,0,0,?,0,22µM,0
COc1cc(N(C)C)c(OC)cc1/C=C1\Cc2ccccc2C1=O,-,-,?,-,-,0
Cc1cc(C(=O)CSc2nnc(-c3ccccc3)n2-c2ccccc2)c(C)n1-c1ncn[nH]1,0,20µM,?,0,40µM,?
COc1ccc(C2NC(=S)N3C(c4ccc(OC)cc4)NC(=S)N23)cc1 (stereo not drawn),-90,0,?,0,0,0
O=C(O)/C(=C\c1ccco1)NC(=O)c1ccc(Br)o1,0,20µM,?,0,-,0
Cc1cccc(C(=O)Nc2sc(C(=O)N3CCCC3)c(C)c2C#N)c1,0,0,0,-75,0,0
CC(C)(C)c1ccc(OCCSc2nc(-c3cccs3)nc3cc(=O)[nH]n23)cc1,-,?,0,0,32µM,?
COc1ccccc1N1CCN(CC(O)COc2ccc(Cl)c(C)c2)CC1 (stereo not drawn),-,0,?,0,0,0
S=c1[nH]c2ccc(Cl)cc2s1,-75.1,0,0,0,0,0
COc1ccccc1OC(=O)CCc1nc2ccccc2s1,?,?,15.8µM,0,?,?
Cc1cccc(C#Cc2ccccc2)n1,0,0,?,-50!,0,0
N[C@@H](Cn1ccc(=O)c(O)c1)C(=O)O,-,-,-,0,-,0
COc1cccc(/C=C2\Oc3cc(OCC(=O)N4CCCC4)ccc3C2=O)c1OC,0,0,0,0,0,0
CN(C)c1ccc(/C=C2\C(=N)N3C(=NC2=O)Sc2cc(S(C)(=O)=O)ccc23)cc1,-,-,-,-,0,-
CN1C(=O)S/C(=C/c2ccc(OCc3cccc(C(=O)O)c3)cc2)C1=O,0,0,0,0,0,0
CCOc1ccc(NC(=O)c2cc3c(n(-c4ccc(OC)cc4)c2=O)CC(C)(C)CC3=O)cc1,-,0,0,0,0,0
O=C(O)Cn1cnc2scc(-c3ccccc3)c2c1=O,0,0,0,0,0,0
